In ChEMBL document CHEMBL1157539, “Thousands of chemical starting points for antimalarial lead identification” (Nature, 2010):

What was measured:
Type in all cases: functional
Plasmodium falciparum [1] = assay: GSK_TCMDC: Inhibition of Plasmodium falciparum 3D7 in whole red blood cells, using parasite LDH activity as an index of growth. Test compounds present at 2uM
Plasmodium falciparum [2] = assay: GSK_TCMDC: Inhibition of Plasmodium falciparum Dd2 in whole red blood cells, using parasite LDH activity as an index of growth. Test compounds present at 2uM
HepG2 = assay: GSK_TCMDC: Percent inhibition of human HepG2 cell line. Test compounds present at 10uM.

Row | SMILES | Inhibition (Plasmodium falciparum [1]) [%] | Inhibition (Plasmodium falciparum [2]) [%] | Inhibition (HepG2) [%]
1 | O=C(NCCCCCN1CCC(c2c[nH]c3ccccc23)CC1)Nc1cccc(C(F)(F)F)c1 | 97 | 11 | 51
2 | CC(C)(C)c1ccc(CNC(=O)/C=C/c2ccc(-c3nc4cc(C(C)(C)C)ccc4[nH]3)cc2)cc1 | 100 | 66 | 35
3 | COc1ccccc1CNC(=O)c1cc(C2CC2)nc2c1cnn2C(C)C | 94 | 92 | 47
4 | OC1CCC(Nc2ccc3ncc(-c4ccc(Cl)cc4)n3n2)CC1 (stereo unspecified) | 97 | 98 | 57
5 | CC(=O)Nc1ccc(C(=O)Nc2cccc(-c3ccc(-c4nc5cc(C(F)(F)F)ccc5[nH]4)s3)c2)cn1 | 100 | 98 | 42
6 | Fc1cccc(C=NN=c2cc[nH]c3ccccc23)c1 | 100 | 72 | 3
7 | CC(=O)Nc1ccc(CN(Cc2ccc(C)cc2)Cc2cccc(Oc3ccccc3)c2)cc1 | 84 | 87 | 34
8 | Cc1ccc(NC(=O)c2ccc3ncccc3c2)cc1OC1CCN(C(C)C)C1.O=C(O)C(F)(F)F (stereo unspecified) | 95 | 37 | 12
9 | Cl.Nc1ccc(-c2cc(Cl)cc(Cl)c2)cc1-c1cc2ccccc2[nH]1 | 100 | 97 | 0
10 | CCN(CC)C(=O)c1cccc(C=Cc2ccc(-c3c(C)[nH]c(C)c(Cl)c3=O)cc2)c1 | 96 | 96 | 9
11 | O=C(Nc1ccc(S(=O)(=O)N2CCCCCC2)cc1)c1cc(-c2ccccc2O)n[nH]1 | 100 | 76 | 16
12 | CC1CCN(CC[C@H]2CCCN2S(=O)(=O)c2cccc(NC(=O)c3ccc(-c4ccccc4)cc3)c2)CC1 | 87 | 36 | 38
13 | COc1cc(C(=O)NC2CC(C)(C)N(C)C(C)(C)C2)ccc1-c1nc2cc(Cl)c(Cl)cc2[nH]1 | 100 | 99 | 69
14 | CCOC(=O)c1ccc(NC(=O)Nc2ccc(-c3ccc(-c4nc5cc(C(F)(F)F)ccc5[nH]4)cc3)cc2)cc1 | 100 | 52 | 20
15 | c1ccc(COc2ccc(Nc3ncnc4cnc(-c5ccc(CNc6cccnc6)o5)cc34)cc2)cc1 | 96 | 19 | 2
16 | O=S(=O)(Nc1ccc(CCN2CCC(N3CCCCC3)CC2)cc1)c1cccc(C(F)(F)F)c1 | 100 | 15 | 20

Row | SMILES | Inhibition (Plasmodium falciparum [1]) [%] | Inhibition (Plasmodium falciparum [2]) [%] | Inhibition (HepG2) [%]
17 | NC1=NC(c2ccccc2)(c2ccccc2)C(=O)N1Cc1ccccc1Br.O=CO | 93 | 38 | 36
18 | Cc1cc(Nc2ccccc2)nc(NCCOc2ccccc2)n1.Cl | 100 | 48 | 0
19 | CCNc1cc(C(=O)N[C@@H](Cc2ccccc2Cl)[C@H](O)CNC(C)CCCC(C)C)cc(N2CCCCS2(=O)=O)c1.Cl (stereo partly specified) | 97 | 62 | 12
20 | Cl.N=c1c2c(n(Cc3ccccc3)c3c1CCC3)CCCC2 | 86 | 39 | 4
21 | COc1ccc(CC(=O)Nc2ccc(-c3cccc(-c4nc5cccc(C)c5[nH]4)c3)cc2)cc1O | 96 | 30 | 6
22 | CCOC(=O)C1=C(C)NC2=C(C(=O)CCC2)C1c1cn(Cc2ccc(Cl)cc2Cl)nc1-c1ccccc1 (stereo unspecified) | 100 | 96 | 0
23 | COc1ccc(S(=O)(=O)NC2CCN(c3cc(C)nc(Nc4cccc(C#N)c4)n3)CC2)cc1.O=C(O)C(F)(F)F | 88 | 55 | 9
24 | O=C(O)C(F)(F)F.Oc1ccc(CCCNc2nc(NCc3ccccc3-c3ccccc3)nc(NC3CCNCC3)n2)cc1 | 97 | 2 | 0
25 | O=C(O)C(F)(F)F.O=S(=O)(NCCN1CCCC1)c1ccc(-c2ccc(CNC3Cc4ccccc4C3)cc2)cc1F | 100 | 75 | 33
26 | COc1ccc2[nH]ccc(=NN=Cc3ccncc3)c2c1 | 99 | 95 | 4
27 | Cc1cccc2nc(-c3ccc(-c4ccc(C(=O)NCCN5CCCC5)cc4)s3)[nH]c12 | 100 | 13 | 20
28 | Cc1noc(-c2ccc(N3CCC(C(=O)N4CCN(C(C)C)CC4)CC3)cc2)n1.Cl | 95 | 0 | 0
29 | CCC(C)(CC)C(=O)n1ncc2c3c(N)nc(N)nc3ccc21 | 94 | 6 | 73
30 | O=C(O)C(F)(F)F.OCC1CCN(Cc2ccc(-c3cccc(-c4nc5ccccc5[nH]4)c3)cc2)CC1 | 100 | 6 | 21
31 | O=C(Nc1cccc(-c2ccc(-c3nc4cc(F)ccc4[nH]3)cc2)c1)c1ccoc1 | 85 | 6 | 39
32 | CNCCNCc1cccc(-c2ccc(-c3nc4cccc(C)c4[nH]3)s2)c1.O=C(O)C(F)(F)F | 92 | 8 | 10
